Bioassay records as filed in PubChem BioAssay.
Hits are enriched below; roughly 2.2% of the tested compounds scored in any of these assays.
CHT PAM: CHT positive allosteric modulators, primary screen, cell-based, membrane potential dye, choline EC20; 310,000 compounds, 0.49% hits; CHT-expressing cells; hits give high values; LV-AA mutant CHT in HEK293 cells; High affinity choline transporter 1 (Homo sapiens), Q9GZV3; B-score at 10 µM;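 active = initial fluorescence not abnormally high and integrated response B-score, plate-corrected, over 3 SD above library mean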
Target sequence (Q9GZV3 whole entry, looked up): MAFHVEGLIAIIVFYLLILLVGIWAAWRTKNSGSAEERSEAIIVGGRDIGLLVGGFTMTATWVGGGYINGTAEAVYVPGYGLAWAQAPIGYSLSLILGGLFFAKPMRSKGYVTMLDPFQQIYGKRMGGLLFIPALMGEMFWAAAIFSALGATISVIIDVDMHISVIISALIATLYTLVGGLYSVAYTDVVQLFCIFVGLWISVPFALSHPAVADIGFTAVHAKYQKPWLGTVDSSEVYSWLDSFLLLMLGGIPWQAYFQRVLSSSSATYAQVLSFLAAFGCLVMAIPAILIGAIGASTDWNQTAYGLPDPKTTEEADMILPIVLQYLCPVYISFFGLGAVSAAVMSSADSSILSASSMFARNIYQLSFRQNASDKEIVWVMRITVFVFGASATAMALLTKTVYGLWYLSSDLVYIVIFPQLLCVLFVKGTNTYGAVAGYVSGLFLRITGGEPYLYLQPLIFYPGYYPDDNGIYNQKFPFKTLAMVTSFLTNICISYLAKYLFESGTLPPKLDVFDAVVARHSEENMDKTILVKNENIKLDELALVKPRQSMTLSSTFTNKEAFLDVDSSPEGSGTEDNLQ
AI-2 QS modul: Vibrio harveyi AI-2 quorum sensing modulators, primary screen, JMH597 strain, luminescence/OD600 ratio; Vibrio harveyi JMH597 AI-2 luminescence/OD600 ratio, 9 h; hits give low values; strain lacks LuxN and CqsS sensors; 0 = neutral-control median; activity change, % at 7.5 µM; 300,000 compounds, 0.4% hits; in the data active = activity change below about -75%, passing the limit was not always enough; inconclusive = no clear call, values can overlap the other calls;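 note: luminescence divided by OD600 gain over 9 h not by final OD600 alone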
Platelet DG rel: inhibitors of platelet dense granule secretion, primary screen, cell-based, MLPCN, human platelets; 300,000 compounds, 0.22% hits; human platelet-rich plasma, SFLLRN dense granule ATP release, luminescence; inhibition, %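 (compounds screened at 7.5 µM in platelet-rich plasma)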; AID 1663, 2009;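 active = mean replicate score, as percent of positive control, at or above 50; inconclusive = mean below 50 but at least one replicate at or above 50; inactive = mean and every replicate below 50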
CHT block: inhibitors of human choline transporter CHT; High affinity choline transporter 1 (Homo sapiens), Q9GZV3; AID 488975, 2010; B-score at 10 µM; CHT-expressing cells, membrane potential dye, choline response; hits give low values; 310,000 compounds, 0.86% hits;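 active = B-score over 3 SD under the library average, and starting fluorescence ratio not unusually high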;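 note: choline stimulus applied at its EC90 after an EC20 pre-addition; B-score computed on integrated fluorescence ratio after choline addition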
HIF act: HIF pathway transcriptional activators, primary screen, cell-based, U2OS HRE-luciferase, luminescence; 300,000 compounds, 0.32% hits; activation, % at 7.5 µM (by protocol); U2OS HRE-luciferase reporter; normalized: DMSO 0%, desferrioxamine 100%;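 active = mean activation of at least 10% of the iron chelator positive control signal, with at least half of replicates also reaching 10%; inconclusive = mean and replicate majority disagree about reaching 10%; inactive = mean and most replicates under 10%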
VLA-4 inh: inhibition in human VLA-4 binding assay, primary screen, VLA-4 allosteric modulator project, MLPCN library, flow cytometry, VLA-4 expressing cells; ligand binding flow cytometry; inhibition, % (about 7 µM as worked out from the volumes in the protocol); 330,000 compounds, 0.2% hits; AID 2557, 2010; in the data active = inhibition above about 50%
* hit, by the source's call; i = inactive; ? = inconclusive; nt = no result given.

SMILES | CHT PAM | AI-2 QS modul | Platelet DG rel | CHT block | HIF act | VLA-4 inh
COc1ccc(CN2CCNC(=O)C2CC(=O)NC2CCCC2)c(OC)c1 (centres undefined) | i | 13.5 | -1.7 | i | 54.6* | 29.0
Cc1cc(C)nc(N/N=C/c2cc(Br)ccc2O)n1 | i | 68.8 | 7.8 | i | 34.4* | 6.4
COc1ccc(Nc2nc(Cl)c(C=O)s2)cc1 | i | 20.1 | -49.4 | i | 1.9 | -51.3
O=C(N/N=C/c1ccccc1O)c1ccc2c(c1)OCO2 | i | -15.7 | 1.0 | i | 9.7* | -5.7
CCOc1ccc2c(C)c(Cl)c(=O)oc2c1 | i | 0.1 | 2.6 | i | 95.7* | 15.0
COc1cc(/C=C2\C(=N)N3N=C(S(=O)(=O)CC(C)C)SC3=NC2=O)ccc1OC(=O)c1ccco1 | i | 3.5 | -7.0 | -5.43* | -0.2 | -3.2
CCCc1ccc(OCc2ccc(C(=O)O)o2)c(OC)c1 | i | 11.6 | 11.6 | i | 0.6 | 3.4
COc1ccc(-c2nc(CSCC(=O)NCCCN3CCCC3=O)c(C)o2)cc1OC | i | 11.7 | -5.4 | i | 0.0 | 12.1
COc1ccc(CC(=O)Nc2cccc(-c3nnc(-c4ccccc4)o3)c2)cc1OC | nt | 13.1 | 5.2 | nt | 376.2* | nt
COc1ccc(CC(=O)Nc2ccc(OC(C)=O)cc2C(=O)O)cc1 | i | 5.1 | -3.6 | i | -0.3 | 11.5
Cc1cc(C)n2nc(-c3ccsc3-n3c(C)ccc3C)cc2n1 | i | 22.4 | -0.7 | i | -0.2 | -124.2
CCN(CC)CC(O)COc1ccccc1C(=O)CCc1ccccc1 (centres undefined) | i | 15.2 | -2.9 | i | 0.0 | 25.0
Cc1c(Cc2ccc3c(c2)OCO3)sc(NC(=O)c2ccc3ccccc3c2)c1C(N)=O | i | 18.4 | -6.7 | -6.58* | -0.6 | -1.8
Cc1ncc(CO)c(CNc2ccc(Oc3ccccc3)cc2)c1O | i | -87.4* | -1.0 | i | -1.0 | 1.5
Oc1ccc(/C=N/NC(=S)N/N=C/c2ccc(O)cc2)cc1 | i | 9.4 | 114.7* | i | 1.7 | 11.4
COc1ccc(Nc2cc3n(c(=O)n2)CCc2cc(OC)c(OC)cc2-3)c(C)c1 | i | 38.5 | 79.8* | i | 1.1 | -2.2
CC(=O)Nc1ccc(NS(=O)(=O)c2cc([N+](=O)[O-])ccc2C)cc1 | i | 33.1 | -1.0 | i | 0.5 | 55.2*
O=C1CCCC(O)=C1C=Nc1cccc(C(F)(F)F)c1 | i | 26.3 | 3.4 | i | 714.3* | -25.0
Clc1c(CSc2nc3ccccc3o2)nc2sccn12 | i | 15.2 | -2.4 | i | 10.0* | 0.3
CN(C)Cc1c(C(=O)N/N=C/c2cccc(OCc3ccc(F)cc3)c2)nnn1-c1nonc1N | i | 15.5 | -1.5 | i | 0.2 | 23.9
Clc1c(CSc2nc3ccccc3o2)nc2ccccn12 | i | 4.2 | nt | i | -0.9 | -7.7
Cc1c(Cl)cccc1NC(=S)NNc1ncc(C(F)(F)F)cc1Cl | i | 11.3 | -2.8 | -5.27* | -0.6 | nt
Cc1ccccc1Cn1nc(C)c(NC(=O)c2noc3c2CCCC3)c1C | i | 7.1 | 7.0 | i | 0.1 | nt
COc1ccc(NS(=O)(=O)c2cccc(C(=O)N3CCN(c4ccccc4O)CC3)c2)cc1 | i | 17.8 | 6.1 | i | 0.2 | -9.9
CC(C)(C)NC(=O)CN(Cc1ccc2c(c1)OCO2)C(=O)CNS(=O)(=O)c1ccc(F)cc1 | i | 30.7 | 5.8 | i | 19.2* | -1.0
SMILES | CHT PAM | AI-2 QS modul | Platelet DG rel | CHT block | HIF act | VLA-4 inh
COC(=O)CS(=O)(=O)c1ccc2c(c1)CC(=O)N2 | i | 10.0 | 64.4* | i | -0.3 | 20.3
CC(C)(C)NC(=O)COC(=O)c1ccc(Cl)nc1 | i | 29.0 | -3.3 | i | 71.0* | 9.3
O=S(=O)(NCCc1cn2ccccc2n1)c1cccs1 | i | 7.4 | 3.6 | i | 0.8 | -0.1
CCOC(=O)c1c(S(=O)(=O)N2CCCC2)c(C)n(C)c1C | i | 4.3 | -12.2 | i | 47.6* | 2.6
N#CC1(NC(=O)COc2ccc(C(N)=O)cc2)CCCC1 | nt | nt | nt | nt | nt | -7.8
Cc1ccc(NC(=O)c2c(F)cccc2Cl)cc1S(=O)(=O)N1CCOCC1 | nt | nt | nt | nt | nt | 16.4
CCCCc1c(C)nc(N)[nH]c1=O | i | 27.1 | -2.9 | i | 19.8* | 15.5
Cc1ccc(NC(=O)OCc2cccs2)cc1 | i | -90.0* | -6.3 | i | 7.5 | 56.7*
CC1=NN2C(=N)/C(=C\c3cc(C)n(Cc4ccccc4)c3C)C(=O)N=C2S1 | i | 7.4 | -5.4 | i | 54.7* | -0.8
CC1(c2ccc(OC(F)F)cc2)NC(=O)N(CC(=O)Nc2ccccc2)C1=O (centres undefined) | i | -90.5* | -10.2 | i | 1.8 | -4.8
Oc1c(CN2CCOCC2)cc(COCc2ccccc2)c2cccnc12 | i | 25.9 | -26.6 | i | 53.0* | 17.9
COc1cc2c(cc1OC)-c1cc(Nc3ccccc3)nc(=O)n1CC2 | i | 6.1 | 130.6* | i | -0.9 | -2.3
O=C(N/N=C/c1cc(Br)cc(Cl)c1O)c1ccc2c(c1)OCO2 | i | 54.9 | -8.9 | i | 19.4* | -4.5
COc1ccc(NC(=O)CNc2cccc(C#N)c2)cc1Cl | i | -79.9* | 1.9 | i | -1.7 | -16.9
CC(C)(C)c1csc(NNC(=O)c2ccc(Br)cc2)n1 | i | 10.0 | 8.3 | i | 11.5* | -4.9
O=C(COC(=O)c1ccc(Cl)nc1)NCCNC(=O)COC(=O)c1ccc(Cl)nc1 | i | nt | -7.3 | i | -0.1 | 1.1
COC(=O)c1sc(NC(=O)c2ccoc2C)nc1C | nt | -1.8 | 57.2* | nt | 3.0 | nt
O=C1CC2(CCN(C(=O)c3ccccc3Br)CC2)Oc2ccccc21 | i | 15.9 | 0.9 | i | -0.7 | 11.6
CCOC(=O)C1CCCN(C2CC(=O)N(c3ccccc3)C2=O)C1 (centres undefined) | i | 36.8 | -3.8 | i | 0.2 | 8.9
Cc1cc(Br)cc(/C=N/NC(=O)c2ccc3c(c2)OCO3)c1O | i | 0.2 | 3.9 | i | 13.1* | 17.7
O=C(Nc1ccc2c(c1)OCCO2)c1cc2sccc2n1Cc1ccccc1 | i | 35.3 | 4.3 | i | -9.1 | 15.8
CCOc1cccc(Nc2cc3n(c(=O)n2)CCc2cc(OC)c(OC)cc2-3)c1 | i | 11.0 | -9.5 | i | 0.2 | -1.6
